40 molecules from PubChem BioAssay (NCATS) can be followed below.

Records with an inconclusive call do not appear. Entries that show only a call come without a potency. Values without a mark were called inactive. Activity calls are given as the source filed them. The call rests on the fitted dose curve; in most records, active means well fitted inhibition curve with a large enough effect; inconclusive means small, poorly fitted or top-dose-only effect; inactive means no such curve, though single readings can be large or run the other way.
Potency means the concentration at half of the fitted maximal effect.

Sequence of Cytochrome P450 2C19 (Homo sapiens) (P33261 whole entry, looked up): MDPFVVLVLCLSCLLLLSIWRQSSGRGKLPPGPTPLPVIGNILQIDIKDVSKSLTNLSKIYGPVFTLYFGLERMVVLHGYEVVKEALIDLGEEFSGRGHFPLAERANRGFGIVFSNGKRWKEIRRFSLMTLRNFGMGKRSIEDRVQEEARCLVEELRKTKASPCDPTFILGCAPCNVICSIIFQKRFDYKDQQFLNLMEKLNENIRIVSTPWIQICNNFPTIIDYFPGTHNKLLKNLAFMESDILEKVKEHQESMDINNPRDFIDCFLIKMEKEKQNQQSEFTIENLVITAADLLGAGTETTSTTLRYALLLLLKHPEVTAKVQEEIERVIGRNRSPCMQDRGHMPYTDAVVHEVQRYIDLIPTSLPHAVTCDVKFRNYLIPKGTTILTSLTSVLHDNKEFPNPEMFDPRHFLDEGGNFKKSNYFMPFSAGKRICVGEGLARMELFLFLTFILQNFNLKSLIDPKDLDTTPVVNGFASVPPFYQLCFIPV

In the test the target is Cytochrome P450 2C19 (Homo sapiens) (UniProt P33261). The test can be described thus: qHTS for inhibitors of CYP2C19 against the NCATS DSHEA and TCM libraries (AID 1919974). The note with it: CYP2C19 enzyme inhibition, luminescence qHTS; series mostly up to 34.1 µM. From the text:
Assay Development and Screening Technology Laboratory (ADST)
National Center for Advancing Translational Sciences (NCATS), Rockville, MD
National Institute of Health (NIH), Bethesda, Maryland
Dietary Supplements and Natural Products have minor oversight of their safety and efficacy. We assembled a collection of Dietary Supplements and Natural Products (DSNP) as well as Traditional Chinese Medicinal (TCM) Plant extracts, which were screened against an in vitro panel of assays, including a liver cytochrome p450 enzyme panel, CAR/PXR signaling pathways, and P-gp transporter assays, to assess their activity. This pipeline facilitated the interrogation of Natural Product-Drug Interaction (NaPDI) through prominent metabolizing pathways. In addition, we compared the activity profiles of the DSNP/TCM substances with those of an approved drug collection. Many of the approved drugs have well-annotated mechanisms of action (MOA) while the MOAs for most of the DSNP and TCM samples remain unknown. Based on the premise that compounds with similar activity profiles tend to share similar targets or MOA, we clustered the library activity profiles to identify overlap with the NCATS Pharmaceutical Collection to predict the MOAs of the DSNP/TCM substances. Overall, we highlight four significant bioactivity profiles (measured by p-values) as examples of this prediction. To assess broad cytotoxicity, we employed screening against a HepG2 cell line. In addition, transporter-mediated drug interactions are utilized in the characterization of DDIs using a P-glycoprotein (P-gp) assays. To profile potential P-gp activity, a differential cell viability was measured against two cell lines: a parental KB-3-1 human cervical adenocarcinoma cell line and the drug-resistant subline KB-8-5-11 that overexpresses P-gp.
To this end, we profiled both collections for potential CAR and/or PXR activity, employing a previously published 1536-well qHTS assay.
[1] Lee TD, et al. A High-Throughput Screen of a Library of Therapeutics Identifies Cytotoxic Substrates of P-glycoprotein. Mol Pharmacol. Nov 2019;96(5):629-640. doi:10.1124/mol.119.115964
PROTOCOL TABLE (as described by Inglese J, Shamu CE and Guy RK. 2007)
SEQUENCE No. (e.g., 1, 2, 3, etc.); […] (e.g., Cells, Incubation, Reagent, etc.); VALUE; DESCRIPTION.
1; Reagent; 2 uL; cytochrome P450 enzyme and luciferin substrate or buffer only, white solid-bottom Greiner plate.
2; Compounds and control; 16 nL; Kalypsis pintool (Wako USA) equipped with a 1536-well pin head to transfer to the assay plates.
3; Incubation; 15 min; room temperature.
4; Reagent; 2 uL; nicotinamide adenine dinucleotide phosphate (NADPH).
5; Incubation; 30 - 45 min; room temperature in the dark.
6; Reagent; 4 uL; P450-Glo assay detection reagent.
7; Centrifuge; 1000 RPM; 15 seconds.
8; Incubation; 30 min; room temperature.
9; Read; Luminescence; ViewLux plate reader.
NOTES (numbers refer to Sequence numbers above)
1. A 2 uL mixture of corresponding enzymes and luciferin substrate (final concentrations CYP enzyme-specific and pro-luciferin substrate-specific) or minus-enzyme (assay buffer conditions supplied by the manufacturer for respective enzyme isoform; typically, 100 mM KPO4) and luciferin substrate were dispensed using a BioRAPTR FRD (Beckman Coulter, Brea, CA) into columns of a 1536-well white solid-bottom medium binding plate (Greiner Bio-One, Monroe, NC). Five isoforms of cytochrome P450 were used (CYP1A2, CYP2C9, CYP2C19, CYP2D6, and CYP3A4).
2. Substances (final concentrations of most substances ranged from 19.5 nM to 39.8 uM) and controls (CYP-specific) were transferred (16 nL) via pintool (Wako Automation, Richmond, VA). Intraplate controls furafylline (CYP1A2), sulfaphenazole (CYP2C9), ketoconazole (CYP2C19), quinidine (CYP2D6), and ketoconazole (CYP3A4) were used correspondingly.
3. Assay plates were incubated at room temperature for 15 min.
4-5. […]
Take `O=Cc1ccccc1O`: the Potency entry is “inactive”. Take `CCCCCCCCCCCCCC(=O)O`: the Potency entry is “inactive”.

In the case of `COc1ccc(-c2coc3cc(O[C@@H]4O[C@H](CO)[C@@H](O)[C@H](O)[C@H]4O)ccc3c2=O)cc1`, the Potency result was “inactive”. With `C[C@@H]1O[C@@H](OC[C@H]2OC(Oc3c(-c4ccc(O)c(O)c4)oc4cc(O)cc(O)c4c3=O)[C@H](O)[C@@H](O)[C@@H]2O)[C@H](O)[C@H](O)[C@H]1O` (stereo not given in full), the Potency result was “inactive”.

On to `Oc1cc(O)c2c(c1)O[C@@H](c1cc(O)c(O)c(O)c1)[C@H](O)C2`, for which the Potency was 3.55 µM (active). Regarding `O=c1cc(-c2ccc(O)c(O)c2)oc2cc(O[C@@H]3O[C@@H](CO)[C@@H](O)[C@@H](O)[C@H]3O)cc(O)c12`, the Potency was 3.55 µM (active). As for `CCCCCCCCCCCCCCCCCCCCCCCCCCCCCCO`, the activity change, negative = inhibition was 9.51% [at 4.27 µM].

Consider `O=C(/C=C/c1ccc(O)c(O)c1)O[C@@H]1CC(C(=O)O)=C[C@@H](O)[C@H]1O`, for which the Potency entry is “inactive”. Still for that read-out and setting: the same measure for `CC(=O)O[C@@H]1CC[C@@]2(C)[C@@H](CC[C@]3(C)[C@@H]2C(=O)C=C2[C@@H]4[C@@H](C)[C@H](C)CC[C@]4(C)CC[C@]23C)[C@@]1(C)C(=O)O`: 3.55 µM (active); for `OCCc1ccc(O)cc1`: “inactive”; for `CC(C)=CCC[C@](C)(O[C@@H]1O[C@H](CO)[C@@H](O)[C@H](O)[C@H]1O)[C@H]1CC[C@]2(C)[C@@H]1[C@H](O)C[C@@H]1[C@@]3(C)CC[C@H](O)C(C)(C)[C@@H]3[C@@H](O[C@@H]3O[C@H](CO)[C@@H](O)[C@H](O)[C@H]3O[C@@H]3O[C@@H](C)[C@H](O)[C@@H](O)[C@H]3O)C[C@]12C`: “inactive”.

In the case of `C=C1CC[C@H](O)C/C1=C\C=C1/CCC[C@]2(C)[C@@H]([C@H](C)CC[C@H](C)C(C)C)CC[C@@H]12`, the Potency is 22.4 µM (active). For the molecule `CC(C)c1ccc(C=O)cc1`, the Potency entry was “inactive”.

On to `C=C1CC/C=C(/C)CC[C@@H]2[C@@H]1CC2(C)C`, for which the Potency was 3.55 µM (active). `CC[C@H](CC[C@@H](C)[C@H]1CCC2C3CCC4C[C@@H](O)CC[C@]4(C)C3CC[C@@]21C)C(C)C` (stereo not given in full): the Potency entry is “inactive”. Same read-out and setting: the same measure for `C=C1CC[C@H]2C[C@@H]1C2(C)C`: “inactive”; for `C=C1C[C@@]23CC[C@H]4[C@@](C)(CCC[C@@]4(C)C(=O)O[C@@H]4O[C@H](CO)[C@@H](O)[C@H](O)[C@H]4O)[C@@H]2CC[C@]1(O[C@@H]1O[C@H](CO)[C@@H](O)[C@H](O[C@@H]2O[C@H](CO)[C@@H](O)[C@H](O)[C@H]2O)[C@H]1O[C@@H]1O[C@@H](C)[C@H](O)[C@@H](O)[C@H]1O)C3`: “inactive”; for `O=C(O)[C@H]1O[C@@H](Oc2c(-c3ccc(O)c(O)c3)oc3cc(O)cc(O)c3c2=O)[C@H](O)[C@@H](O)[C@@H]1O`: 3.98 µM (active). For the molecule `CN(CC(=O)O)C(=N)N`, the Potency entry is “inactive”. On to `CCCCCC(=O)CC`, for which the Potency result was “inactive”.

For the molecule `Cc1ccc(C(C)C)cc1`, the Potency result was “inactive”. As for `CC/C=C\C/C=C\C/C=C\C/C=C\CCCCC(=O)O`, the activity change, negative = inhibition was 43.3% [at 4.27 µM]. Turning to `CC(C)=CCC[C@](C)(OC1OC(COC2OCC(O)C(O)C2O)C(O)C(O)C1O)[C@H]1CC[C@]2(C)[C@@H]1[C@H](O)C[C@@H]1[C@@]3(C)CC[C@H](OC4OC(CO)C(O)C(O)C4OC4OC(CO)C(O)C(O)C4O)C(C)(C)[C@@H]3CC[C@]12C` (stereo not given in full), the Potency entry was “inactive”. As for `C=C(C)C(CC=C(C)C)CC12CC(CC=C(C)C)C(C)(C)C(CC=C(C)C)(C(=O)/C(=C(\O)c3ccc(O)c(O)c3)C1=O)C2=O` (stereo not given), the Potency was 25.1 µM (active).

In the case of `CC12CC3(O)OC(O1)C1(COC(=O)c4ccc(O)cc4)C3CC21OC1OC(CO)C(O)C(O)C1O` (stereo not given), the Potency result is “inactive”.

Regarding `CC(=O)O[C@H]1[C@H](O[C@H]2CC[C@]34C[C@]35CC[C@]3(C)[C@@H]([C@@]6(C)CC[C@@H](C(C)(C)O)O6)[C@@H](O)C[C@@]3(C)[C@@H]5C[C@H](O[C@@H]3O[C@H](CO)[C@@H](O)[C@H](O)[C@H]3O)[C@H]4C2(C)C)OC[C@@H](O)[C@@H]1O`, the Potency entry is “inactive”.

Take `CCCCCCCCC/C=C/C(=O)CCc1ccc(O)c(OC)c1`: the Potency was 3.98 µM (active).

For the molecule `Cc1ncc(COP(=O)(O)O)c(C)c1O`, the Potency is 7.08 µM (active). With `CCCCCCCC/C=C/CCCCCCCC(=O)O`, the Potency is 3.55 µM (active). Turning to `COc1ccc(C(=O)O)cc1`, the Potency result was “inactive”.

As for `CCCCCCCCCCCCCCCCCCCCCC(=O)O`, the Potency result is “inactive”. In the case of `CC(C)[C@H](C)CC[C@@H](C)[C@H]1CC[C@H]2[C@@H]3CC=C4C[C@@H](O)CC[C@]4(C)[C@H]3CC[C@]12C`, the Potency entry was “inactive”. Turning to `C=C1C[C@]23CC[C@H]4[C@@](C)(CCC[C@@]4(C)C(=O)O)[C@@H]2CC[C@@]1(O[C@@H]1O[C@H](CO)[C@@H](O)[C@H](O)[C@H]1O[C@@H]1O[C@H](CO)[C@@H](O)[C@H](O)[C@H]1O)C3`, the Potency entry was “inactive”. Consider `C=C/C(C)=C/C/C=C(\C)CCC=C(C)C`, for which the Potency was 31.6 µM (active). Regarding `O[C@@H]1[C@@H](O)[C@H](OC/C=C/c2ccccc2)O[C@H](CO[C@@H]2OC[C@H](O)[C@H](O)[C@H]2O)[C@H]1O`, the Potency result was “inactive”. Take `C=CC(C)(CCC=C(C)C)OC(C)=O` (stereo not given): the Potency entry is “inactive”.

As for `CC1=CCC(O)(C(C)C)CC1` (stereo not given), the Potency entry was “inactive”. Take `CC(C)(O)[C@@H]1CC[C@](C)([C@@H]2[C@H](O)C[C@]3(C)C4C[C@@H](O[C@H]5O[C@@H](CO)[C@H](O)[C@@H](O)[C@@H]5O)C5C(C)(C)[C@H](O[C@H]6OC[C@H](O)[C@@H](O)[C@@H]6O)CC[C@]56CC46CC[C@@]23C)O1` (stereo not given in full): the Potency result was “inactive”. As to `CC(C)=CCC[C@](C)(O[C@@H]1O[C@H](CO)[C@@H](O)[C@H](O)[C@H]1O)[C@H]1CC[C@]2(C)[C@@H]1[C@H](O)C[C@@H]1[C@@]3(C)CC[C@H](O[C@@H]4O[C@H](CO)[C@@H](O)[C@H](O)[C@H]4O[C@@H]4O[C@H](CO)[C@@H](O)[C@H](O)[C@H]4O)C(C)(C)[C@@H]3CC[C@]12C`, the Potency entry is “inactive”. Take `C=CC(=C)CCC=C(C)C`: the Potency entry is “inactive”.
